Source: PubChem (several laboratories)
Only some compounds are listed: those with a hit (about 4.4% of all), similar ones and a draw of the others.
IL1B cytotox: toxic to HUVEC cells under IL-1B stimulation; HUVEC cell count loss, Hoechst imaging, IL-1B stimulated; cell count reduction, % at 2 µM; hit rate 0.41% among 94,000; AID 845;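 active = cell count reduction more than 3 SD above the screen-wide mean, cut at about 70% in these data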
IL1B NFkB inh: blocks IL-1B driven NFkB nuclear translocation in HUVEC cells; HUVEC IL-1B NFkB p65 nuclear translocation imaging; inhibition, % at 2 µM; hit rate 0.43% among 94,000; AID 796;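 active = inhibition above about 30% together with a positive call from visual inspection of the well image, limit read from the data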;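 also: nuclear over cytoplasmic p65 intensity ratio measured by imaging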
Cav32 inh: blocks human Cav3.2 T-type calcium channel | B-score at 10 µM | hit rate 4% among 100,000 | O95180 | Cav3.2-expressing cells, Fluo-4 calcium fluorescence FDSS; stronger effect = lower value;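 active = single-dose well whose peak fluorescence ratio is a statistical outlier from its plate by either plate-standardised score or position-corrected B-score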
NFkB transloc pot: enhances IL-1B driven NFkB nuclear translocation; HUVEC IL-1B NFkB p65 nuclear translocation imaging; activation, % at 2 µM; hit rate 0.3% among 94,000; AID 819;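 active = activation above 40%, about the mean plus 3 SD, also judged a hit on visual image review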;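 also: percent activation is computed from the nuclear over cytoplasmic p65 intensity ratio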
Each line names hits and unclear results; the compound was inactive in the other large screens.

N=c1n(CCN2CCOCC2)c2ccccc2n1CC(=O)c1ccc(Cl)c(Cl)c1	Cav32 inh -4.7
OCC[C@H]1C[C@@H](O)[C@H](O)[C@]2(CCCO2)O1	none (no result: IL1B cytotox, IL1B NFkB inh, NFkB transloc pot)
COc1cccc(NC(=O)Cn2cc(C#N)c3ccccc32)c1	none
Cc1noc(C)c1S(=O)(=O)N1CCCC(C(=O)NCc2ccccn2)C1 (stereo not drawn)	none
O=C(NCCc1c[nH]c2ccccc12)C(=O)NCC1OCCN1S(=O)(=O)c1ccc(F)cc1 (stereo not drawn)	Cav32 inh -5.9 (no result: IL1B cytotox, IL1B NFkB inh, NFkB transloc pot)
Cc1ccc(S(=O)(=O)NC(CCc2ccccc2)CC(=O)C(C)(C)C)cc1 (stereo not drawn)	none (no result: IL1B cytotox, IL1B NFkB inh, NFkB transloc pot)
Cc1[nH]n2c(=O)cc(-c3ccc([N+](=O)[O-])cc3)nc2c1-c1ccccc1	Cav32 inh -4.4
Cc1cc(C)n2nc(NCc3cccc(Br)c3)nc2n1	none
CCCCN(CC)S(=O)(=O)c1ccc(C(=O)Nc2nnc(-c3ccccc3Cl)o2)cc1	none
CCn1c(SC(C)C)nnc1-c1cc(-c2ccccc2)sc1N	Cav32 inh -3.7
COc1cccc(/C(O)=C2/C(=O)C(=O)N(CCN3CCOCC3)C2c2cccs2)c1 (stereo not drawn)	none (no result: Cav32 inh)
COC(=O)C1C(=O)C2=C(CC1C)NC(C)=C(C(=O)OCCOc1ccccc1)C2c1ccc(C)o1 (stereo not drawn)	Cav32 inh -5.15
CCc1ccc(OCc2nnc(SCC(=O)N3CCN(c4ccccc4)CC3)o2)cc1	none
CCOC(=O)/C(=C/c1c[nH]c2ccccc12)NC(C)=O	none
COC1=CC(=O)C(O)=C(CCCCCCC/C=C/CCCCCCCC2=C(O)C(=O)C=C(OC)C2=O)C1=O	Cav32 inh -5.16 (no result: IL1B cytotox, IL1B NFkB inh, NFkB transloc pot)
COc1ccc(C[C@@H]2CN3C(=NC[C@@H]3C)N2C[C@H](C)NC(=O)c2ccc(C)c(Br)c2)cc1	none (no result: IL1B cytotox, IL1B NFkB inh, NFkB transloc pot)
O=C(CC(SCc1ccco1)c1ccc(O)cc1)c1cccs1 (stereo not drawn)	Cav32 inh -4.5
CCc1nnc(NC(=O)CSc2nnc(-c3ccccc3O)n2-c2ccc(C)cc2C)s1	Cav32 inh -9
Cc1ccc(OCCN2CCN(c3ncnc4sc(C)c(C)c34)CC2)cc1	Cav32 inh -3.6
Cc1cc(C)cc(N(CC(=O)NCc2ccc3c(c2)OCO3)C(=O)CCC(=O)Nc2ccccn2)c1	Cav32 inh -6.1
COc1cc(Cl)c(C)cc1NC(=O)CNC(=O)Cn1cnc2ccccc2c1=O	none
Cc1cc(/C=N\NC(=O)CC(=O)NC2CCCCC2)c(C)n1-c1ccc(Cl)cc1	Cav32 inh -5.7
COC(=O)C1=C(C)N(C)C(C)=C(C(=O)OC)C1c1ccc(F)c(Br)c1	Cav32 inh -6.8
CCOC(=O)CSc1nc2ccccc2c(=O)n1CC	IL1B NFkB inh inconclusive
CCOCCc1nnc(NC(=O)COC)s1	IL1B cytotox 84.4
CCn1ncc(Br)c1C(=O)N(C)C12CC3CC(CC(C3)C1)C2	Cav32 inh -5.1
COc1ccccc1N/C(=N/S(=O)(=O)c1ccc(C)cc1)c1ccc(Cl)cc1	Cav32 inh -3.8
COc1ccccc1N1CCN(CC(=O)NCC2CCCO2)CC1 (stereo not drawn)	none
O=C(Cc1ccc(S(=O)(=O)N2CCOCC2)s1)Nc1ccc2c(c1)CCC2	Cav32 inh -6.1
CS(=O)(=O)N(CC(=O)N1CCc2ccccc2C1)Cc1ccccc1	none (no result: Cav32 inh)
Cc1oc(-c2ccccc2F)nc1CS(=O)(=O)CC(=O)N1CCCCCC1	none
COc1ccc2c(c1)-c1c(ssc1=S)C(C)(C)N2	IL1B cytotox 94
CN(C(=O)COC(=O)COc1ccccc1F)C1CCS(=O)(=O)C1 (stereo not drawn)	none
CC12CC(NC(=O)N1c1cccc(C(=O)N3CCN(c4ccccc4F)CC3)c1)c1ccccc1O2 (stereo not drawn)	Cav32 inh -4.6
CC(/C=C/c1ccccc1)NC(N)=O (stereo not drawn)	none
O=S(=O)(CC(CN1CCCC1)N1CCCC1)c1ccc2ccccc2c1 (stereo not drawn)	none
Cc1ccc(CCN2C(=O)CCC2(C)C(=O)NCc2cccnc2)cc1 (stereo not drawn)	none
CC1CCc2nc(NC(=O)CSc3nc4ccccc4o3)sc2C1 (stereo not drawn)	none
Cc1ccc(S(=O)(=O)Oc2ccccc2/C=N/NC(=O)c2c(Cl)cnn2C)cc1	Cav32 inh -8.9
O=C(COc1ccc(Cl)cc1)NCCSCc1cccc(Cl)c1	Cav32 inh -4.31
COc1cc2c3nnc(-c4ccc(F)cc4)c-3cn(Cc3cccc(C)c3)c2cc1OC	Cav32 inh -3.6
CC(C)(C)c1ccc(S(=O)(=O)NCCOCC(F)(F)C(F)F)cc1	Cav32 inh -3.8
NNC(=O)c1ccccc1CO	none (no result: IL1B cytotox, IL1B NFkB inh, NFkB transloc pot)
Nc1[nH]n2c(=O)c3c(nc2c1N=Nc1ccc(Cl)cc1)CCCC3	Cav32 inh -8.7
Cc1ccc(C(=O)Nc2ccccc2-c2ccccc2)cc1S(=O)(=O)Nc1cccc(C)c1C	Cav32 inh -6.3
Cc1occc1C(=O)NNC(=S)Nc1ccccc1	none
CC(C)C(=O)Nc1ccc(NC(=S)NC(=O)c2ccc([N+](=O)[O-])cc2)cc1	none
COC(=O)CN1C(c2ccccc2)=Nc2ccc(Cl)cc2C1c1ccccc1 (stereo not drawn)	Cav32 inh -6.7
COC(=O)C1=C(C)N(C)C(C)=C(C(=O)OC)C1c1ccncc1	none
COc1cccc(NC(=O)Cc2cn(C)c3ccccc23)c1	Cav32 inh -4.5
O=C(Nc1nnc(-c2ccccc2Cl)o1)c1ccc(S(=O)(=O)N2CCCCCC2)cc1	Cav32 inh -7.1
CC(C)c1nc(CN(C)C(=O)N[C@H](C(=O)N[C@@H](Cc2ccccc2)C[C@H](O)[C@H](Cc2ccccc2)NC(=O)OCc2cncs2)C(C)C)cs1	Cav32 inh -5.6 (no result: IL1B cytotox, IL1B NFkB inh, NFkB transloc pot)
CCC(C)(C)NC(=O)Cc1ccc(C)cc1	none
Cc1nn(Cc2ccc(Cl)cc2Cl)c(C)c1NC(=O)c1ccc(COc2cc(Cl)ccc2Cl)o1	Cav32 inh -5.17
Cc1ccccc1-c1nc(CS(=O)(=O)CC(=O)N(C)C2CCCCC2)c(C)o1	Cav32 inh -7.3
CC1(c2ccc(OC(F)F)cc2)NC(=O)N(CC(=O)Nc2ccc3c(c2)OCO3)C1=O (stereo not drawn)	none
CC(C)(C)c1ccc(OC(=O)c2ccc3nsnc3c2)cc1	Cav32 inh -3.5
COc1ccc(S(=O)(=O)C(C#N)c2nc3ccccc3nc2N2CCCC(C)C2)cc1 (stereo not drawn)	Cav32 inh -4.6
CCn1c(SCC(=O)Nc2sc3c(c2C#N)CCCC3)nnc1-c1ccncc1	none
c1ccc(-n2nnnc2NC2CCCCC2)cc1	none (no result: Cav32 inh)
CCOC(=O)CN1C(=O)Nc2ccc(Br)cc2C1c1ccccc1 (stereo not drawn)	none
